High-throughput results deposited in PubChem by National Center for Advancing Translational Sciences (NCATS).
The entries come from a sample that favours hits as a whole.
Cycloheximide cs: Cycloheximide Counterscreen for Small Molecule Inhibitors of Shiga Toxin | cell reporter, cycloheximide protein synthesis inhibition counterscreen | max response, % | 300,000 compounds, 12% hits | AID 2314, 2010; in the data active = max response mostly above about 13%, no sharp cut-off; inactive = mostly below about 14%; note: read at 38.3 µM for the half of the compounds with a filed dose; 0% is about no effect
FBPA Giardia inh: qHTS Assay for Inhibitors of Fructose-1,6-bisphosphate Aldolase from Giardia Lamblia. Potency, µM (top dose mostly 59.6 µM), for the others: top-dose activity, negative = inhibition, hits mostly inhibitors. 290,000 compounds, 0.71% hits. purified Giardia FBPA. AID 2451, 2010; note: potency is the fitted concentration of half-maximal effect; % is set by controls: 0 for no effect and ±100 for the full control effect; nearly all actives have a fitted effect of over 55% in size
Target sequence (A8B2U2 whole entry, looked up): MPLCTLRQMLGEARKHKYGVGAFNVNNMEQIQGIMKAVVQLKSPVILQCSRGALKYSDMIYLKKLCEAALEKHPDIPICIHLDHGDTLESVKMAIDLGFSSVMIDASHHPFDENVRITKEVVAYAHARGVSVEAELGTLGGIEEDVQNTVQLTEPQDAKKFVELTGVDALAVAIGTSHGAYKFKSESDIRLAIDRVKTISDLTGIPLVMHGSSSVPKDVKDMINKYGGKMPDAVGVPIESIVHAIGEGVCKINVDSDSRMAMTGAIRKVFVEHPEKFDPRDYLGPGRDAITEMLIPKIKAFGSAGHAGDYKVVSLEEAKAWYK
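40 nM FBPA preincubated 10 min at RT with compound (up to 57.5 uM final), then substrate plus GAPDH/TPI/NAD/arsenate coupling and diaphorase/resazurin added. Fluorescence read after 20 min at RT, 525/598 nm.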
Tb PYK inh: qHTS of Trypanosoma Brucei Inhibitors; TbPYK enzyme, Kinase-Glo Plus ATP luminescence, 45 min; 410,000 compounds, 0.12% hits; Potency, µM (titrated, usually from 76.8 µM), inactives show at the top dose activity, negative = inhibition, actives largely listed as inhibitors; AID 624173, 2012; note: potency is the fitted concentration of half-maximal effect; % is set by controls: 0 for no effect and ±100 for the full control effect; nearly all actives have a fitted effect of over 50% in size
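In this concentration-response screen, enzyme-free wells defined baseline while DMSO plates tracked drift. Each reaction combined TbPYK, substrate, compound and 130 uM ADP for 45 min at room temperature. Kinase-Glo Plus luminescence gave the signal.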
Shiga inhibitor: A qHTS for Small Molecule Inhibitors of Shiga Toxin; Vero cells, Shiga toxin protein synthesis inhibition reporter; inhibition, % at 38.7 µM; 290,000 compounds, 9.2% hits; in the data active = inhibition mostly above about 28%, no sharp cut-off; inactive = mostly below about 43%; note: 0% is about no effect
RE007 growth inh: qHTS Assay for Inhibitors of the HIV-1 protein Vpr; AID 651644, 2012; Potency, µM (series often up to 92.2 µM), for the others: at the highest dose activity change, negative = less growth, actives largely listed as inhibitors; 360,000 compounds, 0.21% hits; S. pombe RE007 Vpr strain, BacTiter-Glo ATP luminescence, 24 h; active = well fitted falling curve with a large enough effect; inconclusive = small, poorly fitted or top-dose-only effect; inactive = no such curve, though single readings can be large or run the other way; note: potency is the fitted concentration of half-maximal effect; % is set by controls: 0 for no effect and ±100 for the full control effect; nearly all actives have a fitted effect of over 50% in size
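Fission yeast RE007 carrying one integrated HIV-1 vpr copy, seeded at OD 0.01 in PMG+AL medium with 23 nL pinned compound. Grown 24 h at 30 degrees; viability read by BacTiter-Glo luminescence after 5 min.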
LmPK inh: qHTS Assay for Inhibitors of Leishmania Mexicana Pyruvate Kinase (LmPK) | Potency, µM (titrated, usually from 57.5 µM), without a hit: at the top dose activity change, negative = inhibition, usual class: inhibitors | purified LmPK, Kinase-Glo ATP luminescence, 1 h | 290,000 compounds, 0.37% hits | Q27686; note: potency is the fitted concentration of half-maximal effect; % is set by controls: 0 for no effect and ±100 for the full control effect
Target sequence (Q27686 whole entry, looked up): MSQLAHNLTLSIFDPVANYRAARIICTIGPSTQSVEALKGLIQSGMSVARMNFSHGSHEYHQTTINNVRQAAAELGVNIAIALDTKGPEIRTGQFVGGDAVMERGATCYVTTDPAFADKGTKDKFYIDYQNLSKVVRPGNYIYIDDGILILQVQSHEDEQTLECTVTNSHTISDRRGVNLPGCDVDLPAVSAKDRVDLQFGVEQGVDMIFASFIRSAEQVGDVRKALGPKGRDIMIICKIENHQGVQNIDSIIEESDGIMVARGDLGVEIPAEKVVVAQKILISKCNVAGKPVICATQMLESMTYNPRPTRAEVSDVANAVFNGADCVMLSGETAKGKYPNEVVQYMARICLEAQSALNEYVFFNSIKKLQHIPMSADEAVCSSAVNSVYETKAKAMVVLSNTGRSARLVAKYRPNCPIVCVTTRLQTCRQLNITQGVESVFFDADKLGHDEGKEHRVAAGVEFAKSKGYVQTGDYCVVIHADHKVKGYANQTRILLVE
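Purified LmPK (0.1 nM) converted ADP (0.1 mM) to ATP with PEP (0.5 mM) in imidazole buffer pH 7.2 with KCl and MgCl2, 1 h at room temperature. ATP was read by Kinase-Glo luminescence; data normalized to uninhibited and no-enzyme controls.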
Active calls of the source: *; ? = inconclusive; nt = not tested or not shown; + = active, no number; [ ] = remark or other dose. Unless noted, calls come from the whole dose curve; as a rule, active = well fitted curve in the direction sought with a large enough effect; inconclusive = small, poorly fitted or top-dose-only effect, or another doubt; inactive = no such curve, though single readings can be large; an effect the other way counts as inactive or inconclusive.

SMILES	Cycloheximide cs	FBPA Giardia inh	Tb PYK inh	Shiga inhibitor	RE007 growth inh	LmPK inh
CCOC(=O)CCCn1ncn2c(cc3occc32)c1=O	54.6*	-1.6%	-9.2%	62.8	-0.7%	5.8%
CCCn1c(-c2ccc(F)cc2)nc2c(NCCCN3CCOCC3)nc(C)nc21	nt	-8.4%	nt	nt	nt	nt
CCN(C(=O)Cn1c(=O)n(Cc2ccc3c(c2)OCO3)c(=O)c2ccc(C(=O)NC3CCCCC3)cc21)c1cccc(C)c1	nt	nt	0.2%	nt	nt	nt
Cc1ccc(C(=O)O/N=C(\N)c2ccccn2)c(Cl)c1	-10.9	9.4%	14.1µM*	nt	12.6µM*	?
O=C1CN(C(=O)/C=C/c2ccccc2F)c2ccccc2N1	27.4*	-7.7%	2.6%	75.5*	20.8%	0.3%
CCOC(=O)c1noc2ncnc(N3CCN(c4cccc(C(F)(F)F)c4)CC3)c12	nt	nt	0.2%	nt	nt	nt
COc1cc(N/N=C(\C)c2ccc(O)c(C)c2)nc(-c2ccccc2)n1	20.8	-10.1%	-4.9%	14.7	?	3.4%
O=C(CN1C(=O)CC(c2ccco2)Sc2ccccc21)Nc1ccc(OC(F)(F)F)cc1 (stereo not given)	nt	nt	-5.9%	nt	nt	nt
CC(=O)c1c(C)[nH]c(C(=O)Nc2cccc(C(F)(F)F)c2)c1C	32.2*	1.6%	2.0%	72.8*	9.4%	2.3%
O=C(NCc1ccccc1Cl)c1ccc2c(c1)nnn2C1CCCC1	nt	nt	-3.1%	nt	nt	nt
O=C(Nc1ccc(Cl)c(-c2nc3ccccc3o2)c1)c1cccc2c(Cl)cccc12	nt	nt	10.7%	nt	nt	nt
Cc1ccc(C(=O)/C=C/c2ccc3c(c2)OCCO3)c(O)c1	39.9*	-2.3%	-6.9%	86.5*	-3.0%	-7.3%
Cc1cc(C(=O)OCC(=O)Nc2c(F)cccc2F)c(C)n1-c1ccccc1	55.5*	0.4%	-16.0%	109.5*	-2.2%	-2.7%
CC1Cc2ccccc2N1S(=O)(=O)c1nnc(NC(=O)c2ccccc2Br)s1 (stereo not given)	nt	nt	-3.1%	nt	nt	nt
COc1cc(OC)cc(-c2cc3ccc(OC)cc3cn2)c1	nt	nt	?	nt	39.8µM*	nt
C=CCNc1oc(COc2ccc(C)cc2)nc1C#N	25.5*	-7.1%	0.9%	136.3*	2.5%	5.7%
COc1ccc(C(=O)c2cn(CC(=O)Nc3cc(C)ccc3C)c3nc(C)ccc3c2=O)cc1	nt	nt	3.4%	nt	nt	nt
CCOC(=O)CCc1c(C)c2ccc(O)cc2oc1=O	13.2*	11.3%	1.0%	-1.4	-7.6%	5.0%
CSc1ccccc1C(=O)Nc1ccc(C)c(C)c1	42.2*	-16.2%	4.5%	90.6*	?	?
Brc1ccc(N=Cc2ccccn2)cc1	22.1*	-1.9%	-3.6%	54.4*	nt	-1.2%
COc1cccc(C2=NOC(C(=O)Nc3cccc(C(C)=O)c3)C2)c1OC (stereo not given)	-2.8	-1.3%	-2.0%	-18.9	7.0%	3.7%
COc1cc(NC(=O)c2c(F)cccc2F)nc(OC)n1	32.5*	nt	-1.9%	98.5*	10.3%	-3.8%
Nn1c(COc2ccc(Cl)cc2)nc2ccccc2c1=O	24.3*	-0.4%	1.0%	+	-23.6%	-1.9%
C=CCn1nnc2sc3c(c2c1=O)CCC(C)C3 (stereo not given)	29.0*	5.1%	-5.2%	48.8*	?	4.3%
O=C(CSc1nc(O)cc(=O)n1-c1ccccc1)c1ccc(Br)cc1	24.4*	12.4%	1.8%	54.8	17.8%	1.7%
SMILES	Cycloheximide cs	FBPA Giardia inh	Tb PYK inh	Shiga inhibitor	RE007 growth inh	LmPK inh
CCN1/C(=C2/SC(=S)N(C)C2=O)C=Cc2cc(C)ccc21	nt	nt	-3.6%	nt	2.7%	nt
COc1c(O)cc2c(c1O)[C@@H]1O[C@@H](CO)[C@@H](O)[C@@H](O)[C@@H]1OC2=O	nt	7.3%[21.7 µM]	1.4%[33.2 µM]	nt	nt	nt
COC(=O)c1ccccc1NC(=O)Cn1c(=O)n(-c2cccc(OC)c2)c(=O)c2c(C)c(C(=O)N(C)C)sc21	nt	nt	-11.0%	nt	nt	nt
COc1ccc(/C=C/C(=O)c2c(OC)cc(O)cc2OC)cc1	36.2*	-8.3%	nt	65.2*	nt	nt
N#Cc1cccc(-c2nc(NCc3cccnc3)c3ccccc3n2)c1	nt	-8.8%	nt	nt	nt	nt
Cc1ccc(-c2nc3ccccc3[nH]2)cc1NC(=O)/C=C/c1ccco1	85.0*	7.5%[12.9 µM]	-15.4%	177.5*	-11.0%	1.1%
CC1(c2ccc(OC(F)F)cc2)NC(=O)N(CC(=O)Nc2ccccc2)C1=O (stereo not given)	19.3*	-3.8%	-6.9%	72.4*	-1.1%	0.1%
Cc1ccc(OCc2cc(C(=O)N(C)Cc3nccn3C)no2)cc1C	22.2	0.2%	-11.6%	19.5	-11.4%	-0.2%
CC1(C)S[C@@H]2[C@H](NC(=O)COc3ccccc3)C(=O)N2[C@H]1C(=O)O (tested in a mixture with another compound)	nt	-15.6%[21.7 µM]	nt	nt	nt	nt
Cc1ccc(NC(=O)c2oc3ccccc3c2NC(=O)C2CCCO2)cc1C (stereo not given)	42.1*	-8.6%	1.1%	100.3*	-4.3%	-0.5%
Cc1cc(-c2cn3ccccc3n2)c(C)n1-c1ccccc1	48.1*	-16.0%	2.0%	64.3*	-4.6%	-11.9%
COc1ccc2nc3c(cc2c1)Cc1ccccc1-3	nt	17.7µM*	nt	nt	nt	nt
N#Cc1c(C#N)c(SSc2c(C#N)c(C#N)c(N)n2-c2ccccc2)n(-c2ccccc2)c1N	nt	nt	0.891µM*	nt	-8.3%	nt
COC(=O)c1sc(NC(=O)COc2ccccc2)nc1C	23.0*	4.3%	-6.5%	27.8	8.4%	-6.2%
COc1ccccc1/C=C/C(=O)NCCC1=CCCCC1	29.1*	4.0%	0.6%	117.7*	15.8%	-3.4%
O=C(Nc1nnc(-c2ccc(Cl)cc2)o1)C1CCCCC1	-1.6	1.5%	3.1%	-8.4	0.2%	1.3%
Cc1cccc(C)c1NC(=O)Cn1c(=O)n(CCC(=O)NCc2ccc3c(c2)OCO3)c(=O)c2sccc21	nt	nt	4.1%	nt	nt	nt
CN(c1ccccc1)c1nc2ccsc2c(=O)s1	55.8*	0.9%	3.2%	97.4*	-16.6%	5.6%
Cc1ccc(C(=O)NCCc2c[nH]c3ccccc23)c(C)c1	79.5*	nt	1.6%	87.2*	6.7%	-0.5%
Cc1nc2ccccc2c(=O)n1-c1ccccc1Cl	nt	nt	0.0%[157 µM]	nt	nt	nt
Cc1ccc(-n2c3c(cc(C(=O)Nc4ccccc4C(N)=O)c2=O)C(=O)CC(C)(C)C3)cc1	nt	nt	-9.6%	nt	nt	nt
COc1cc(O)oc1C=Nc1ccc(Cl)cc1Cl	27.8*	-9.2%	-3.7%	35.3*	1.7%	4.5%
COC(=O)c1ccc(NC(=O)CN2C(=O)CC(c3ccccc3)Sc3ccccc32)cc1 (stereo not given)	nt	nt	1.1%	nt	nt	nt
COc1cccc(CNCc2c(C(=O)O)c(C)n(Cc3ccc(F)cc3Cl)c2C)c1OC	nt	nt	-0.8%	nt	nt	nt
CN1C(=O)/C(=C\c2ccco2)N=C1c1ccc(Cl)cc1Cl	28.0*	4.3%	0.1%	74.0*	?	5.1%
COc1ccccc1NC(=O)Nc1ccc(N2CCOCC2)cc1	50.9*	-8.1%	-9.2%	84.1*	-0.1%	-7.2%
